In PubChem BioAssay (NCATS):
Several values for one entry are separate records, joined by “and”; a condition that tells them apart may be missing. Identical values can stand only once. Inconclusive results are not listed. Activity calls are given as the source filed them. Unless noted, calls follow the shape of the dose curve; as a rule, active = well fitted curve in the direction sought with a large enough effect; inconclusive = small, poorly fitted or top-dose-only effect, or another doubt; inactive = no such curve, though single readings can be large; an effect the other way counts as inactive or inconclusive.

Experiments:
[1] = Validation screen for small molecules that induce DNA re-replication in SW480 colon adenocarcinoma cells (AID 504364)
Outline: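 SW480 cells (250/well) exposed 48 h at 37 C, 5% CO2, then Hoechst-stained 40 min. Nuclear DNA content imaged by fluorescence scanning (405 nm excitation, 500-530 nm emission); re-replication scored as increased nuclei with elevated intensity.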

[2] = biological target: Peptidyl-prolyl cis-trans isomerase NIMA-interacting 1 (Homo sapiens) (UniProt Q13526); assay: qHTS Validation Assay to Find Inhibitors of Pin1 (AID 504536; active = well fitted inhibition curve with a large enough effect in the polarisation, with a control signal flat, not every such curve was filed as active; the % refers to the polarisation)
Chain of Peptidyl-prolyl cis-trans isomerase NIMA-interacting 1 (Homo sapiens) (Q13526 whole entry, looked up): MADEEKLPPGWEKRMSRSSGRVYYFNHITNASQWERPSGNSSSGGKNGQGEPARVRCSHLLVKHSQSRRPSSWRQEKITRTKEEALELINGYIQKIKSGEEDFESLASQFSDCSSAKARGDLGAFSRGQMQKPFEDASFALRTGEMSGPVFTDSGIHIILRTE
Outline: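 Fluorescence polarization competition: compounds (titration) displace HiFluor-488-labeled Pin1-1b peptide from Pin1 (0.3 uM final) in pH 7.5 HEPES buffer with DTT, 10 min at room temperature; %Activity normalized to no-enzyme wells, curves fitted.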

[3] = biological target: Phosphoglycerate kinase, glycosomal (Trypanosoma brucei brucei) (UniProt P07378); assay: qHTS Validation Assay to Find Inhibitors of Phosphoglycerate Kinase (AID 504547)
Chain of Phosphoglycerate kinase, glycosomal (Trypanosoma brucei brucei) (P07378 whole entry, looked up): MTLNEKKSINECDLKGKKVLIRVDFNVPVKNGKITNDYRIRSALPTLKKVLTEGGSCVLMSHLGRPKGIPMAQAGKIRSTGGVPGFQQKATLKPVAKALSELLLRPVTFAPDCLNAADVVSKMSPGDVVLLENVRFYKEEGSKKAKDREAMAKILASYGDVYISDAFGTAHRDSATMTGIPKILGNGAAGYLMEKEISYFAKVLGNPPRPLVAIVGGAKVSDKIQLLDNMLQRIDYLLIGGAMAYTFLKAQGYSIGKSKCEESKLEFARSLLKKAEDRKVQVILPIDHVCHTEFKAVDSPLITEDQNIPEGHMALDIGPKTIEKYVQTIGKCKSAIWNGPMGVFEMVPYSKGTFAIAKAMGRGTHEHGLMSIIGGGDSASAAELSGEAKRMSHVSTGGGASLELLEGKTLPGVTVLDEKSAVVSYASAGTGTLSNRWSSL
Outline: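 PGK activity was coupled to GAPDH (100nM final), which generates the unstable substrate 1,3-bisphosphoglycerate in-well. Reactions ran 60 minutes at room temperature in 100mM TEA pH 7.6, 5mM MgCl2, 0.01% Tween-20, then Kinase-Glo Plus luminescence was read.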

[4] = biological target: phosphoglycerate mutase (Leishmania major) (UniProt Q4Q090); assay: qHTS Validation Assay to Find Inhibitors of Phosphoglycerate Mutase (AID 504548); also: series mostly up to about 58 µM
Chain of phosphoglycerate mutase (Leishmania major) (Q4Q090 1-553): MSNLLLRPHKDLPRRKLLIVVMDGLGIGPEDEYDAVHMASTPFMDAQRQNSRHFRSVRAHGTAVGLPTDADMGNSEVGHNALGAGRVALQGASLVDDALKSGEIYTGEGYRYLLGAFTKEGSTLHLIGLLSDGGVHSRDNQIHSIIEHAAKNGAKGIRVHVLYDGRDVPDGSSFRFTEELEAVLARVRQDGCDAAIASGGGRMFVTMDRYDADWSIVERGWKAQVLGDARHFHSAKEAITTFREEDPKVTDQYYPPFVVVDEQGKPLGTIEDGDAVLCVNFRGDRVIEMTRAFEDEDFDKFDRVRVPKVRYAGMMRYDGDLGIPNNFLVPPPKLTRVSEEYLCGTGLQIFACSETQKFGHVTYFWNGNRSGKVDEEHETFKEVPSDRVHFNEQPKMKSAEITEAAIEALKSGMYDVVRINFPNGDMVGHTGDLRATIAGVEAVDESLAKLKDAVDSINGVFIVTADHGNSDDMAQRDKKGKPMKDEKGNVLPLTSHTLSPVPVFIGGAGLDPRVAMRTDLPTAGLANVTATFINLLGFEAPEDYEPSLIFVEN
Outline: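 Lm PGAM at 1.25 nM final with substrate in 100 mM TEA pH 7.6, 5 mM MgCl2, 0.01% Tween-20; 45 min at room temperature. Kinase-GloPlus added, 10 min, end-point luminescence read.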

[5] = qHTS for Inhibitors of ATXN expression: Validation of Cytotoxic Assay (AID 588349)
Outline: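 HEK293 cells treated with titrated compound for 72 hr at 37 degrees C; viability read as intracellular ATP by CellTiter Glo luminescence.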

[6] = biological target: Estrogen receptor (Homo sapiens) (UniProt P03372); assay: qHTS assay for small molecule agonists of estrogen receptor alpha signaling (AID 588514; calls by dose curve; also: nearly all actives have a fitted effect of over 70% in size)
Chain of Estrogen receptor (Homo sapiens) (P03372 whole entry, looked up): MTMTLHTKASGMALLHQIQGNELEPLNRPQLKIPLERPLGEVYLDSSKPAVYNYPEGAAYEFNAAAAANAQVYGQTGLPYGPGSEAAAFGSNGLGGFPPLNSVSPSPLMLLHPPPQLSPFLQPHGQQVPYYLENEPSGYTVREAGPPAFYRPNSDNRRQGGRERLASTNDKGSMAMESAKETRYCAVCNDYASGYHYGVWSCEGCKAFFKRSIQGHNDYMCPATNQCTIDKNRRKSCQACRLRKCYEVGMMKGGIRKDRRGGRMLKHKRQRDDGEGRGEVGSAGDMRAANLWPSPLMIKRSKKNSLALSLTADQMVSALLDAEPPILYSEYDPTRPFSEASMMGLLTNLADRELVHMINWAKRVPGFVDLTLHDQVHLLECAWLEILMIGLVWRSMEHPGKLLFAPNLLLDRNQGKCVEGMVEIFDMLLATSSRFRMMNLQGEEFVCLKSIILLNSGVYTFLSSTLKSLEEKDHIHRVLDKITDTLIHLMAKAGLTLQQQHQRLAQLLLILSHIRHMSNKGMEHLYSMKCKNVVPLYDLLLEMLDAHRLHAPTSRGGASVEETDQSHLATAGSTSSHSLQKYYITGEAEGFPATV
Outline: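 ER-alpha-UAS-bla GripTite HEK293 cells, 5000/well in 2% charcoal/dextran-stripped FBS medium, treated with compound titrations 18 h at 37 C. CCF4 beta-lactamase read by fluorescence after 2 h RT; normalised to 20 nM 17-beta-estradiol (100%) and DMSO (0%), Hill fit for EC50 and efficacy.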

[7] = biological target: Ubiquitin carboxyl-terminal hydrolase 1 (Homo sapiens) (UniProt O94782); assay: Inhibitors of USP1/UAF1: Pilot qHTS (AID 504865); also: nearly all actives have a fitted effect of over 35% in size; also: potency is read from the fitted curve at half-maximal effect
Chain of Ubiquitin carboxyl-terminal hydrolase 1 (Homo sapiens) (O94782 whole entry, looked up): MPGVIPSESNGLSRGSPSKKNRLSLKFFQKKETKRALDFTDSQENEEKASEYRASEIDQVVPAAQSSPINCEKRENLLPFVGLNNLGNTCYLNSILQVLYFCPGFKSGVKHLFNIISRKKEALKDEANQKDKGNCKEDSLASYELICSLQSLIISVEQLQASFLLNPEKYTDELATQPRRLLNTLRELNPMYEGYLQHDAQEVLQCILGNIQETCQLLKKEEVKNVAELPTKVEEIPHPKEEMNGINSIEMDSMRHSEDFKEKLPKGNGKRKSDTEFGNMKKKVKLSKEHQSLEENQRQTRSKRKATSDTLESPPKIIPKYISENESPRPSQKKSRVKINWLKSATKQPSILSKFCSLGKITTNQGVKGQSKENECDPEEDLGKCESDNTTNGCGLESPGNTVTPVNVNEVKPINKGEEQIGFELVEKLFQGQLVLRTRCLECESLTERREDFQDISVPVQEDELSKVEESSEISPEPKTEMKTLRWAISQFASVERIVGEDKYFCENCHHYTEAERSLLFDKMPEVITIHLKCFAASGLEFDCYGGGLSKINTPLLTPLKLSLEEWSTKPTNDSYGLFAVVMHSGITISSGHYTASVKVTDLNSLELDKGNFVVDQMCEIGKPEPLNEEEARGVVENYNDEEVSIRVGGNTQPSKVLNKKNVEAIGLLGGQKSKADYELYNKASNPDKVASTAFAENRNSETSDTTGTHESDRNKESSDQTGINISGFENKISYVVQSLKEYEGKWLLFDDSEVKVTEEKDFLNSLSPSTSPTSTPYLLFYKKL
Outline: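 Enzyme-free wells gave the negative control, while test wells held 1nM USP1/UAF1 preincubated with compound for 15 min at room temperature. Ub-Rho at 150nM final started the reaction, and fluorescence at 480/540 nm was recorded kinetically.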

[8] = qHTS for Inhibitors of ATXN expression: Validation (AID 588378); also: nearly all actives have a fitted effect of over 75% in size; also: potency is read from the fitted curve at half-maximal effect
Outline: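 After a 2 h attachment and 24 h compound incubation, HEK293-ATXN2-FFLuc wells are read for fluorescence at 405 nm excitation/525 nm emission as a viability measure, then for Bright-Glo luminescence reflecting ATXN2 expression.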

[9] = biological target: DNA dC->dU-editing enzyme APOBEC-3G (Homo sapiens) (UniProt Q9HC16); assay: qHTS for inhibitors of Vif-A3G interactions: Validation (AID 588379)
Chain of DNA dC->dU-editing enzyme APOBEC-3G (Homo sapiens) (Q9HC16 whole entry, looked up): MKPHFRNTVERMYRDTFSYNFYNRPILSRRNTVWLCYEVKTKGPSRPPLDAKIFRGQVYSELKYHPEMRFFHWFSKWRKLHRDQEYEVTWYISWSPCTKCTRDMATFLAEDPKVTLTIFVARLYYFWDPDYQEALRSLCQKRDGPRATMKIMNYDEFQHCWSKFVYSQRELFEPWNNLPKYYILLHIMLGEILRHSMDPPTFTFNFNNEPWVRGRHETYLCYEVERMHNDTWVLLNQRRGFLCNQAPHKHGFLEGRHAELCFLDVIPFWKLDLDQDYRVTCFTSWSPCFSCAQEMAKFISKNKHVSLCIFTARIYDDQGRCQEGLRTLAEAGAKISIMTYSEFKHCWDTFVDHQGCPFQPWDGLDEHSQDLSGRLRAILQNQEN
Outline: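 HeLa cells stably expressing Vif and A3G-eYFP, 700 cells/well, incubated overnight at 37 deg C, then exposed to compound overnight at 37 deg C. Inhibition of Vif-mediated degradation read as increased yellow fluorescence (Ex 488/Em 500-530) by laser-scanning cytometry.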

[10] = biological target: Estrogen receptor (Homo sapiens) (UniProt P03372); assay: qHTS assay for small molecule antagonists of estrogen receptor alpha signaling (AID 588513; active = well fitted curve in the direction sought with a large enough effect in the signal ratio, with a control signal flat, not every such curve was filed as active; the % refers to the signal ratio)
Outline: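 Antagonist-mode qHTS in ER-alpha-UAS-bla HEK 293 cells: compound titration, 0.5nM estradiol for 18 h, CCF4 fluorescence, Hill-derived IC50.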

Measured: Potency

CN(C)CCOC(c1ccccc1)c1ccccc1
inactive: [1] | [2] | [3] | [4] | [5] | [6]

O=c1c(-c2ccc(O)cc2)coc2cc(O)cc(O)c12
inactive: [1] | [2] | [3] | [7] | [5] | [8]

Nc1nnc(-c2cccc(Cl)c2Cl)c(N)n1
not listed: [4] | [6] | [10]
inactive: all other assays above

NC(CO)C(=O)NNCc1ccc(O)c(O)c1O (stereo not given)
inactive: [1] | [2] | [3] | [7] | [5] | [8]

Nc1nc2c(ncn2COC(CO)CO)c(=O)[nH]1
inactive: [1] | [2] | [3] | [7] | [5] | [8]

CC(C)NCC(O)c1ccc(O)c(O)c1 (stereo not given)
inactive: [1] | [2] | [3] | [7] | [8]

CN1CCC(=C2c3ccccc3CC(=O)c3sccc32)CC1
inactive: [1] | [2] | [3] | [7] | [5] | [9]

Fc1ccc([C@@H]2CCNC[C@H]2COc2ccc3c(c2)OCO3)cc1
active: [8] 35.5 µM
inactive: [1] | [2] | [3] | [7]

Cn1cnc2c1c(=O)[nH]c(=O)n2C
not listed: [4] | [6] | [10]
inactive: all other assays above

COc1nc(C)nc(Cl)c1NC1=NCCN1
inactive: [1] | [2] | [3] | [7] | [5] | [8]

CCC1(C)CC(=O)NC1=O (stereo not given)
inactive: [1] | [2] | [3] | [7] | [5] | [8]

NC(=O)NO
inactive: [1] | [2] | [3] | [7] | [5] | [8]

COc1ccccc1OCC(O)CN1CCN(CC(=O)Nc2c(C)cccc2C)CC1 (stereo not given)
inactive: [1] | [2] | [3] | [7] | [5] | [8]

CC12CC3CC(C)(C1)CC(N)(C3)C2
inactive: [1] | [2] | [3] | [7] | [5] | [8]

CCOC(=O)C(C)(C)Oc1ccc(Cl)cc1
not listed: [4] | [6] | [9]
inactive: all other assays above

O=C(C1CCCCC1)N1CC(=O)N2CCc3ccccc3C2C1 (stereo not given)
inactive: [1] | [2] | [3] | [7] | [5] | [8]

NS(=O)(=O)c1cc2c(cc1Cl)NCNS2(=O)=O
not listed: [4] | [9]
inactive: all other assays above

CC(COc1ccccc1)N(CCCl)Cc1ccccc1 (stereo not given)
inactive: [1] | [2] | [3] | [5] | [8]

NCCS(=O)(=O)O
not listed: [4]
inactive: all other assays above

CC1COc2c(N3CCN(C)CC3)c(F)cc3c(=O)c(C(=O)O)cn1c23 (stereo not given)
inactive: [1] | [2] | [3] | [7] | [5] | [8]

Clc1ccc(C(c2ccccc2Cl)C(Cl)Cl)cc1 (stereo not given)
inactive: [1] | [2] | [3] | [7] | [5] | [8]

O=C(CCCN1CCC(O)(c2ccc(Cl)cc2)CC1)c1ccc(F)cc1
not listed: [4] | [6] | [10]
inactive: all other assays above

CN1C(C(=O)Nc2ccccn2)=C(O)c2ccccc2S1(=O)=O
not listed: [4] | [6] | [10]
inactive: all other assays above

Clc1ccc2nsnc2c1NC1=NCCN1
inactive: [2] | [3] | [4] | [7] | [5] | [8]

CC#C[C@]1(O)CC[C@H]2[C@@H]3CCC4=CC(=O)CCC4=C3[C@@H](c3ccc(N(C)C)cc3)C[C@@]21C
inactive: [2] | [3] | [7]

CC(=O)OCC(CCn1cnc2cnc(N)nc21)COC(C)=O
inactive: [7]

CCCCc1oc2ccccc2c1C(=O)c1cc(I)c(OCCN(CC)CC)c(I)c1
inactive: [1] | [3] | [4]

CN(CCOc1ccc(NS(C)(=O)=O)cc1)CCc1ccc(NS(C)(=O)=O)cc1
inactive: [7]

O=C(Nc1ccc([N+](=O)[O-])cc1Cl)c1cc(Cl)ccc1O
inactive: [2] | [3] | [4] | [7] | [8]

CS(=O)(=O)Nc1ccc([N+](=O)[O-])cc1Oc1ccccc1
inactive: [1] | [2] | [7] | [8]

CN1CCN(CCCN2c3ccccc3Sc3ccc(Cl)cc32)CC1
inactive: [2] | [3] | [4]

NCCCCCC(=O)O
inactive: [1] | [3] | [4] | [7] | [5] | [8]

OCCN(CCO)c1nc(N2CCCCC2)c2nc(N(CCO)CCO)nc(N3CCCCC3)c2n1
inactive: [1] | [3] | [4] | [8] | [9]
active: [7] 31.6 µM and 22.4 µM

CCN1CCCC1CNC(=O)c1cc(S(=O)(=O)CC)c(N)cc1OC (stereo not given)
inactive: [2] | [3] | [7] | [5] | [8]

CN(C)C(=O)C(CCN1CCC(O)(c2ccc(Cl)cc2)CC1)(c1ccccc1)c1ccccc1
inactive: [2] | [3] | [4] | [7] | [9]

O=c1c(O)c(-c2ccc(O)c(O)c2)oc2cc(O)cc(O)c12
inactive: [1] | [4] | [5] | [8] | [9]

O=C1Cc2cc(CCN3CCN(c4nsc5ccccc45)CC3)c(Cl)cc2N1
inactive: [2] | [3]

COc1cc2c(c(OC)c1OC)-c1ccc(OC)c(=O)cc1[C@@H](NC(C)=O)CC2
inactive: [2] | [3] | [5] | [8] | [9] | [6]

Clc1ccccc1C(c1ccccc1)(c1ccccc1)n1ccnc1
inactive: [1] | [2] | [3]
active: [8] 25.1 µM

CS(=O)(=O)CCNCc1ccc(-c2ccc3ncnc(Nc4ccc(OCc5cccc(F)c5)c(Cl)c4)c3c2)o1
inactive: [7]

CC[C@@]1(O)C(=O)OCc2c1cc1n(c2=O)Cc2cc3c(CN(C)C)c(O)ccc3nc2-1
active: [7] 79.4 µM

COc1cc2nc(N(C)CCCNC(=O)C3CCCO3)nc(N)c2cc1OC (stereo not given)
inactive: [2] | [3] | [7] | [5] | [8]

Cc1ccc(-c2cc(C(F)(F)F)nn2-c2ccc(S(N)(=O)=O)cc2)cc1
inactive: [10]

Cn1ccc2cc3c(cc21)CCN3C(=O)Nc1cccnc1
inactive: [1] | [2] | [3] | [5] | [8] | [9]

Nc1c2c(nc3ccccc13)CCCC2
not listed: [2] | [4] | [8]
inactive: all other assays above

NC12CC3CC(CC(C3)C1)C2
inactive: [1] | [2] | [7] | [5] | [8]

CC(C)(C)C(=O)Oc1ccc(S(=O)(=O)Nc2ccccc2C(=O)NCC(=O)O)cc1
inactive: [7]

Cn1c(=O)c2c(ncn2C)n(C)c1=O
inactive: [1] | [2] | [7] | [5] | [8] | [9]

CCOC(=O)Nc1ccc(NCc2ccc(F)cc2)nc1N
inactive: [1] | [5] | [8]

C[C@H]1c2cccc(O)c2C(O)=C2C(=O)[C@]3(O)C(O)=C(C(N)=O)C(=O)[C@@H](N(C)C)[C@@H]3[C@@H](O)[C@@H]21
inactive: [2] | [3] | [4] | [7] | [5] | [8]

CN(Cc1cnc2nc(N)nc(N)c2n1)c1ccc(C(=O)N[C@@H](CCC(=O)O)C(=O)O)cc1
not listed: [2] | [6] | [10]
inactive: all other assays above

Cc1cn([C@H]2C[C@H](N=[N+]=[N-])[C@@H](CO)O2)c(=O)[nH]c1=O
inactive: [3] | [7] | [5] | [8] | [10] | [6]

COc1ccccc1OCCNCC(O)COc1cccc2[nH]c3ccccc3c12 (stereo not given)
inactive: [2] | [3] | [4] | [7]

COc1cc2nc(N3CCN(C(=O)c4ccco4)CC3)nc(N)c2cc1OC
inactive: [2] | [3] | [9]

COc1ccc(CCN(C)CCCC(C#N)(c2ccc(OC)c(OC)c2)C(C)C)cc1OC (stereo not given)
inactive: [2] | [3] | [4] | [9]

CN1CCN2c3ccccc3Cc3ccccc3C2C1 (stereo not given)
inactive: [1] | [2] | [7] | [5]
